From PubChem BioAssay AID504904 (The Scripps Research Institute Molecular Screening Center, 2011)
The list shows a part of the results. Active and inactive are the calls of the source. No stated cut-off is given here; in the data, active means activation above about 18%; inactive means the rest.

These compounds were tested against Mu-type opioid receptor (Homo sapiens) + Delta-type opioid receptor (Homo sapiens) (UniProt P35372+P41143) (assay: agonists of MOR-DOR heterodimerization, confirmation, cell-based, luminescence (AID 504904;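 further: 0% = vehicle-treated cells and 100% = reference agonist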)). Conditions: cells, luminescence complementation, at 9.3 µM, active compounds read high.
Sequence of Mu-type opioid receptor (Homo sapiens) + Delta-type opioid receptor (Homo sapiens) (P35372 whole entry, looked up): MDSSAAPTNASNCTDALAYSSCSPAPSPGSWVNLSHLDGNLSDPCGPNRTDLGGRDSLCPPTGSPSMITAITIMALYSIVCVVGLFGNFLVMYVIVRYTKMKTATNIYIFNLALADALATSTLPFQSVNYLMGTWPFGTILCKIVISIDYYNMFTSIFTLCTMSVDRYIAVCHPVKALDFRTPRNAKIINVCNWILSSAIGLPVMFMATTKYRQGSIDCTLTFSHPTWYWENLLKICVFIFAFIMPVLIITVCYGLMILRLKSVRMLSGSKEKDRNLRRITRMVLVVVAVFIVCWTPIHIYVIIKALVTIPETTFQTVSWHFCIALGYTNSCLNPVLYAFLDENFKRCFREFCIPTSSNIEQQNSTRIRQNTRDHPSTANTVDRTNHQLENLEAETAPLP
Sequence of Mu-type opioid receptor (Homo sapiens) + Delta-type opioid receptor (Homo sapiens) (P41143 whole entry, looked up): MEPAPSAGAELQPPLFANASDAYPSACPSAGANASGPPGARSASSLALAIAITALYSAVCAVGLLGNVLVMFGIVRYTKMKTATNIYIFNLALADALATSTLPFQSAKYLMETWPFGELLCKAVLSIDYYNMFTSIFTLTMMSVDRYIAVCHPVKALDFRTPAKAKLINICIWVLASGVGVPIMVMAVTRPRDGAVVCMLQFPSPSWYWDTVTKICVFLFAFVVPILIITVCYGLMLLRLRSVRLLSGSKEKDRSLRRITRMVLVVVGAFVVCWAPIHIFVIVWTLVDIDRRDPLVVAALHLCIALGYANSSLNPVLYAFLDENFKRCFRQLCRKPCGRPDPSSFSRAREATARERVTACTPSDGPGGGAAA

activation, inactive:
O=C(NC1=CC(=O)c2ccccc2C1=O)c1ccccc1 7.9%
CN(C)CCCN(C(=O)c1ccc(S(=O)(=O)N2CCCc3ccccc32)cc1)c1nc2ccc(F)cc2s1 8.38%
CCC(C(=O)OCC(=O)Nc1ccc(C(=O)Nc2ccc(OC)cc2)cc1)c1ccccc1 (stereo unspecified) 4.73%
COc1ccc(-n2nnnc2-c2nc3ccccc3s2)cc1 3.47%
CN(CC(=O)Nc1ccc(Cl)cc1)C(=O)c1ccc(COc2ccccc2)cc1 0.49%
COc1ccc(C2Nc3ccccc3C(=O)N2c2ccc(F)cc2)cc1Cn1nnc2ccccc21 (stereo unspecified) 0.83%
N#C/C(=C(/O)COC(=O)COc1ccc(Cl)cc1)c1nc2ccccc2[nH]1 13.4%
O=C(Nc1ccc(OC(F)(F)F)cc1)c1ccc2c(c1)no[n+]2[O-] 13.3%
Clc1ccc(COn2c(-c3ccc(Cl)cc3Cl)nc3ncccc32)cc1 2.83%
CN(C)C(CNC(=O)c1ccc(S(=O)(=O)NCc2ccco2)cc1)c1ccccc1 (stereo unspecified) 16.7%
COc1cc(/C=N/NC(=O)Nc2ccccc2)ccc1OCCOc1ccccc1C 17.1%
COc1ccccc1C(CNC(=O)c1ccc(C)c(S(=O)(=O)N2CCCCC2)c1)N(C)C (stereo unspecified) 3.98%
Cc1ccc(-n2c(SCC(=O)NCCC3=CCCCC3)nc3n[nH]c(C)c3c2=N)cc1Cl 2.44%
CC(OC(=O)/C=C/c1ccccc1)C(=O)Nc1ccc(C(N)=O)cc1 (stereo unspecified) -2.09%

activation, active:
COc1ccc(SC[C@H](Cc2ccccc2)N2CCN(CCc3ccccc3)CCC2=O)cc1 28.3%
CCCC(=O)NC(C)C(c1cccs1)N1CCN(c2ccccc2)CC1 (stereo unspecified) 36.7%
CCOC(=O)c1c(C)[nH]c2c1-c1ccccc1C(=O)C2=O 18.7%
CCOC(=O)C1(CC2CCCCO2)CCN(Cc2nc(-c3cccs3)oc2C)CC1 (stereo unspecified) 49.1%
CN(C)C(CNC(=O)Cc1ccc([N+](=O)[O-])cc1)c1ccccc1 (stereo unspecified) 164%
O=C1N/C(=C/c2cccs2)C(=O)N1Cc1ccc(F)cc1 35%
Cc1ccc(OCC(=O)Nc2ccc(NC(=O)c3cccs3)cc2)c(C)c1 421%
